Reference: PubChem BioAssay
The source made the active and inactive calls.

Legend:
[1] = small molecules captured by biotinylated probe aFSTL3 – biochemical, small-molecule microarray, fluorescence 635/667, stem cell growth factor project, primary screen (AID 1064); conditions: higher = more signal;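 also: measures binding of the biotinylated anti-FSTL3 antibody to printed compounds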
[2] = binders from COS7 lysate, DM2A8 probe, primary screen, torsin A project, cell lysate, small-molecule microarray, fluorescence 635/667 (AID 1065); conditions: higher = more signal, COS7 lysate expressing mutant human TOR1A
[3] = small molecules captured by biotinylated probe aFGF2 – biochemical, small-molecule microarray, fluorescence 635/667, stem cell growth factor project, primary screen (AID 1067); conditions: higher = more signal;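 also: measures binding of biotinylated aFGF2 protein to printed compounds on slides; z-score merges feature fluorescence and signal-to-noise across triplicate slides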
[4] = small molecules captured by biotinylated probe aFGF10 – biochemical, small-molecule microarray, fluorescence 635/667, stem cell growth factor project, primary screen (AID 1071); conditions: higher = more signal;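 also: score merges 667 nm spot intensity and signal to noise from triplicate slides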
[5] = molecular target: Neurogenic locus notch homolog protein 2 (Homo sapiens) (UniProt Q04721); test: small molecules binding Notch2 protein – biochemical, small-molecule microarray, 635 nm fluorescence, stem cell growth factors, primary screen (AID 1073); conditions: higher = more signal
[6] = molecular target: Pro-neuregulin-1, membrane-bound isoform (Homo sapiens) (UniProt Q02297); test: small molecules binding neuregulin-1 protein – biochemical, small-molecule microarray, fluorescence 635/667, psychiatric disease protein project, primary screen (AID 1075); conditions: NRG1 binding, 635 nm fluorescence, higher = more signal;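 also: score combines 667 nm spot fluorescence with signal to noise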
[7] = test system: Neuregulin-1 EGF-like domain; test: small molecules binding NRG1 EGF domain – biochemical, small-molecule microarray, 635 nm fluorescence, primary screen (AID 1081); conditions: higher = more signal;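 also: binding of the protein to compounds printed on small-molecule microarray slides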
[8] = FRG1 expression reporter modulators in myotubes – cell-based, C2C12 myotubes, firefly/Renilla luciferase, luminescence, FRG1 inhibition for FSHD, primary screen (AID 1084); conditions: FRG1 promoter luciferase, higher = more signal, called active from +8 up or from −8 down
[9] = small molecules captured by biotinylated probe aFST – biochemical, small-molecule microarray, fluorescence 635/667, stem cell growth factor project, primary screen (AID 1086); conditions: higher = more signal;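 also: score merges 667 nm fluorescence with signal-to-noise of each printed compound spot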
[10] = binders of probe aHhip on microarray, primary screen, stem cell growth factor project, biochemical, small-molecule microarray, fluorescence 635/667 (AID 1087); conditions: higher = more signal;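 also: score merges spot fluorescence at 667nm with spot signal to noise ratio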
[11] = test system: PRMT1 (protein arginine N-methyltransferase 1); test: small molecules binding arginine methyltransferase PRMT1 – biochemical, small-molecule microarray, 635 nm fluorescence, primary screen (AID 1088); conditions: higher = more signal;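 also: binding of Prmt1 protein to compounds spotted on small-molecule microarray slides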
[12] = growth effects on S. cerevisiae YJM789 – YJM789 clinical isolate, OD600, 24 h, basal, primary screen (AID 1089); conditions: higher = more signal, called active from +8 up or from −8 down;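 also: growth of clinical yeast isolate S. cerevisiae YJM 789 seeded 1000 cells per well; test concentration not given here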
[13] = S. pombe growth modifiers, basal conditions – strain 972, OD600, 24 h, no modulator, primary screen (AID 1090);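 also: basal condition with compound alone and no growth modifier present; test concentration not given here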; conditions: S. pombe 972 growth, higher = more signal, called active from +8 up or from −8 down
[14] = budding yeast growth modifiers under rapamycin – strain BY4716, OD600, 96 h, primary screen (AID 1091); also: test concentration not given here; conditions: S. cerevisiae BY4716 + rapamycin, higher = more signal, called active from +8 up or from −8 down
[15] = molecular target: Torsin-1A-interacting protein 2 (Homo sapiens) (UniProt Q8NFQ8); test: small molecules binding lysate-expressed LULL1 – cell lysate, human LULL1 lysate, 635/667 nm fluorescence, primary screen (AID 1092); conditions: small-molecule microarray, hLULL1 lysate binding, 635 nm fluorescence; higher = more signal;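 also: probe is lysate of COS7 cells overexpressing human LULL1; score merges per-feature 667 nm fluorescence with signal-to-noise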
[16] = optical density change of DRC41 E. coli – strain DRC41, OD650, 24 h, E. coli filamentation project, primary screen (AID 1093);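 also: MC1000 strain lacking acrAB efflux and sulA so SOS filamentation is blocked; test concentration not given here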; conditions: E. coli DRC41 growth, higher = more signal, called active from +8 up or from −8 down
[17] = probe aLefty2 binding to arrayed compounds – biochemical, biotinylated probe, 635/667 nm fluorescence, primary screen (AID 1094); conditions: small-molecule microarray, higher = more signal;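 also: score merges spot fluorescence near 667 nm with spot signal-to-noise ratio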
[18] = test system: Noggin (protein binding on small-molecule microarray); test: small molecules binding Noggin protein – biochemical, 635/667 nm fluorescence, primary screen (AID 1095); conditions: 635 nm fluorescence, higher = more signal;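 also: score merges 667 nm feature fluorescence with signal to noise over triplicate slides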
[19] = molecular target: Neurogenic locus notch homolog protein 3 (Homo sapiens) (UniProt Q9UM47); test: small molecules binding NOTCH3 protein – biochemical, 635/667 nm fluorescence, primary screen (AID 1096); conditions: small-molecule microarray, 635 nm fluorescence, higher = more signal
[20] = probe aEGFR binding to arrayed compounds – biochemical, biotinylated probe, 635/667 nm fluorescence, primary screen (AID 1097); conditions: small-molecule microarray, higher = more signal;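 also: probe is a biotinylated anti-EGFR antibody binding compounds printed on slides; score combines fluorescence near 667 nm and signal to noise of each spot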

Sequence of Neurogenic locus notch homolog protein 2 (Homo sapiens) (Q04721 whole entry, looked up, canonical isoform): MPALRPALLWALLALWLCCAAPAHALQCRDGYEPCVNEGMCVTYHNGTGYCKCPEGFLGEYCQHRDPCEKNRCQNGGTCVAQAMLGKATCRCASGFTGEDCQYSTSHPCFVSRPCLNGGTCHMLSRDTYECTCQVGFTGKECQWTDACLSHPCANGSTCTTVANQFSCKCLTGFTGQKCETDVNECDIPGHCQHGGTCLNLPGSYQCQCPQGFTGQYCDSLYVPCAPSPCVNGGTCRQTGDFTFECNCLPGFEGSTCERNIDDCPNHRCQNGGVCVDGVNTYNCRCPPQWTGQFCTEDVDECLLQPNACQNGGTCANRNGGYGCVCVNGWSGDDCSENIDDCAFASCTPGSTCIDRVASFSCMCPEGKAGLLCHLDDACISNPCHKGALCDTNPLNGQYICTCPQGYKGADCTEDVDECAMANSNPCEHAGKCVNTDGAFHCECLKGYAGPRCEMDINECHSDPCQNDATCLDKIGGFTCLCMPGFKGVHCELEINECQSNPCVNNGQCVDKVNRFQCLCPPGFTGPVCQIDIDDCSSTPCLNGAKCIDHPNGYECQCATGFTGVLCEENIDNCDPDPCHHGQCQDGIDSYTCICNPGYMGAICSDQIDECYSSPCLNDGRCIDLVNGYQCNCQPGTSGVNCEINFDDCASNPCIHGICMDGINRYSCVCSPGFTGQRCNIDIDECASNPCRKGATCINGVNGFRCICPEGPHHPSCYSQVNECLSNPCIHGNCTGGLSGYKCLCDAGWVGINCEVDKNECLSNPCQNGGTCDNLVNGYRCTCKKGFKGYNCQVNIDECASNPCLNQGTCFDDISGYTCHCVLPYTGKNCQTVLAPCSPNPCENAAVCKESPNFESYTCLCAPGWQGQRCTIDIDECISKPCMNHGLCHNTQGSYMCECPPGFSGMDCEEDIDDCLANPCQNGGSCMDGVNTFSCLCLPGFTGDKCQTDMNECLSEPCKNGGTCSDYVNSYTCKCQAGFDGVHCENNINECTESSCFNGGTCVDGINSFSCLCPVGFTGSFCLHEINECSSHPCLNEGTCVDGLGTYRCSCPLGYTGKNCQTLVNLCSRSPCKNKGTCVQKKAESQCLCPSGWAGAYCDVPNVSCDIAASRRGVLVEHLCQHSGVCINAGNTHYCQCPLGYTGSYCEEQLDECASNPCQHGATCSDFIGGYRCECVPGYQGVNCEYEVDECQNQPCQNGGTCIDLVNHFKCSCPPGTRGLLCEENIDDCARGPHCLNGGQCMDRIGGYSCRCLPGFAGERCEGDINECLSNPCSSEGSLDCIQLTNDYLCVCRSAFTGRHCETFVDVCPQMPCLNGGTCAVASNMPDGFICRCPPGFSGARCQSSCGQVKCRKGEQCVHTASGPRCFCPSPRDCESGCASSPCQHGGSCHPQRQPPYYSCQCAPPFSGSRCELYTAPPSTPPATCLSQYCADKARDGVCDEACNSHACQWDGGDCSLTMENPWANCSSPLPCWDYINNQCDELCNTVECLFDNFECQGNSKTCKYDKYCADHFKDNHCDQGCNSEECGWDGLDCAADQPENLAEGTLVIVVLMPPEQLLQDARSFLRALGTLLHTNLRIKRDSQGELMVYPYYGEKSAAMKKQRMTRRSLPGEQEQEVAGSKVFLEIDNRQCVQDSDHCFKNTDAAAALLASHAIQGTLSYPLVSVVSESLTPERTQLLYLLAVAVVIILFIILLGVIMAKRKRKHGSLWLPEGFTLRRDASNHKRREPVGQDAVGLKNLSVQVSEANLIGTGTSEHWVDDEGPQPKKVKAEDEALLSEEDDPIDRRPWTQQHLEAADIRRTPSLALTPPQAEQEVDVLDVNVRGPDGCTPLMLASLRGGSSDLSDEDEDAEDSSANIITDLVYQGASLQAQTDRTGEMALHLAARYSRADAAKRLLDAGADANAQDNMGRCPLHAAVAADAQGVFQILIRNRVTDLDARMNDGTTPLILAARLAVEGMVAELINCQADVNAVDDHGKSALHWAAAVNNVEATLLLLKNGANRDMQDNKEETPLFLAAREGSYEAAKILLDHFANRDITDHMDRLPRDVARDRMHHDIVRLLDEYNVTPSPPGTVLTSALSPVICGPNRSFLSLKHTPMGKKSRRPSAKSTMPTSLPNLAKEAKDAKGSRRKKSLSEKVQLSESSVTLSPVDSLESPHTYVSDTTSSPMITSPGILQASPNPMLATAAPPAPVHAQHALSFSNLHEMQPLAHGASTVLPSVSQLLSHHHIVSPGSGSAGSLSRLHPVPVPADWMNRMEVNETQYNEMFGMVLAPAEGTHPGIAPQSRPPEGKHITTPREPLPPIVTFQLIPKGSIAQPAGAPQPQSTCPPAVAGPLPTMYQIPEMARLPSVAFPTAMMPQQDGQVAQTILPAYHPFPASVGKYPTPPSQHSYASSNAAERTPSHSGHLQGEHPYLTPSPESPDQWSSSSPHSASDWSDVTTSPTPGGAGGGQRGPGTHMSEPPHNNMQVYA
Sequence of Torsin-1A-interacting protein 2 (Homo sapiens) (Q8NFQ8 whole entry, looked up): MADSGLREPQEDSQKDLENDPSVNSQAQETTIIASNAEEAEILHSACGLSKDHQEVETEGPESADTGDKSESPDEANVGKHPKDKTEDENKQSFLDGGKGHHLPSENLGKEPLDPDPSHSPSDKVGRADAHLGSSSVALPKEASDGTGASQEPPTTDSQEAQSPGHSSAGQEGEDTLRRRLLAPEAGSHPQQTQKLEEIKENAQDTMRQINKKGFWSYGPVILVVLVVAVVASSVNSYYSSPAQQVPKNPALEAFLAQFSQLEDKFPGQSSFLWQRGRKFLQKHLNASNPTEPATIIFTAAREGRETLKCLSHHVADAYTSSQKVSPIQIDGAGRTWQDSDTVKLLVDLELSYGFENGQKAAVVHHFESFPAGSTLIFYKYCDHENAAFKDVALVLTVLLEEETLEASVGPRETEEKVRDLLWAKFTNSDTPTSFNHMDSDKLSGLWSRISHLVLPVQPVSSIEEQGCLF
Sequence of Pro-neuregulin-1, membrane-bound isoform (Homo sapiens) (Q02297 whole entry, looked up, the tested form may be a part, canonical isoform): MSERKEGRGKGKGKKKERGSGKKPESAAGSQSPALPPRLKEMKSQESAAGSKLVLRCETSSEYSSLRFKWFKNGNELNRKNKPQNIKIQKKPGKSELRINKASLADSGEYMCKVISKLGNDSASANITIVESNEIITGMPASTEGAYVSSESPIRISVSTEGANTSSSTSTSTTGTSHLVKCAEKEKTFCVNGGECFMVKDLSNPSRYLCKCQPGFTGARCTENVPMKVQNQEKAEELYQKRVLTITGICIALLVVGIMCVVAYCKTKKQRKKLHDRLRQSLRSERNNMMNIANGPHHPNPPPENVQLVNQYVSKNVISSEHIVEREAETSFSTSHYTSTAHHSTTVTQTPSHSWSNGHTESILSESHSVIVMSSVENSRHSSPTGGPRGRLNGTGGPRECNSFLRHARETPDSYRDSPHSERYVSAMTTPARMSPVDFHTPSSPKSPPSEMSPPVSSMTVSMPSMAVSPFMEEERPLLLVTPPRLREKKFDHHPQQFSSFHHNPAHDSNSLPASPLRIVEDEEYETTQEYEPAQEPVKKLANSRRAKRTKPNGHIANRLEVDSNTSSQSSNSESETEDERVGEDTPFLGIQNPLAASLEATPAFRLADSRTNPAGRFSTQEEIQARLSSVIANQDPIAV

Compound	composite z-score [1]	composite z-score [2]	composite z-score [3]	composite z-score [4]	composite z-score [5]	composite z-score [6]	composite z-score [7]	z-score [8]	composite z-score [9]	composite z-score [10]	composite z-score [11]	z-score [12]	z-score [13]	z-score [14]	composite z-score [15]	z-score [16]	composite z-score [17]	composite z-score [18]	composite z-score [19]	composite z-score [20]
CCCCC(O)C1C=CC2C(=O)N(c3ccccc3)C(=O)C2N1Nc1ccccc1F (stereo not given)	1.12	0.0488	0.256	0.516	0.829	1.15	1.2	0.221 (inactive)	1.75	0.953	1.11	-0.0377 (inactive)	-0.579 (inactive)	1.03 (inactive)	2.99	-0.825 (inactive)	0.648	-0.0787	0.818	0.159
COCCOC(=O)N1C(=O)[C@@]2(c3cc(C#CC4=CCCCC4)ccc31)[C@H](C(=O)Nc1nc3ccccc3s1)[C@H]1C(=O)O[C@H](c3ccccc3)[C@H](c3ccccc3)N1[C@@H]2c1ccc(OCCO)cc1	-0.152	0.471	-0.0009	0.427	1.12	0.342	0.899	2.19 (inactive)	0.146	-0.0994	1.58	2.47 (inactive)	1.97 (inactive)	2.07 (inactive)	1.82	0.373 (inactive)	-0.119	1.23	1.14	-0.0238
Cc1ccc(S[C@]2(C(=O)NCCN3CCOCC3)CC(=O)N(Cc3ccccc3)[C@@H]2c2ccc(CO)cc2I)cc1	1.09	-0.883	-0.0564	-0.165	-1.51	0.742	1.49	-0.456 (inactive)	-0.39	-0.0645	0.01	-0.605 (inactive)	-3 (inactive)	0.576 (inactive)	2.07	-1.17 (inactive)	0.0769	-1.57	-0.791	-0.378
COC(=O)c1c(CC[C@@H](CO)NC(=O)N[C@@H](C)Cn2cc(C3(O)CCCCC3)nn2)oc(C(C)=O)c1C(=O)OC	-0.548	1.14	-0.0512	1.01	1.25	0.518	1.3	1.2 (inactive)	0.817	-0.184	1.54	0.34 (inactive)	-0.261 (inactive)	0.107 (inactive)	1.16	-0.338 (inactive)	0.0621	1.16	1.05	0.173
[N-]=[N+]=Nc1ccccc1C[C@]1(C(=O)NCC(O)CO)N=C(c2ccc(OCCCO)cc2)O[C@H]1c1ccccc1N=[N+]=[N-] (stereo not given in full)	0.722	0.0264	0.056	0.33	0.379	1.45	0.753	-0.516 (inactive)	0.375	-0.0994	-0.918	0.637 (inactive)	-0.824 (inactive)	0.0558 (inactive)	2.98	0.774 (inactive)	0.334	-0.609	0.203	0.383
COCCOC(=O)N1C(=O)[C@@]2(c3ccccc31)[C@H](c1ccc(O)cc1)N1[C@H](c3ccccc3)[C@H](c3ccccc3)OC(=O)[C@H]1[C@@H]2C(=O)NC[C@H](O)c1ccccc1	0.0147	0.702	-0.0702	0.157	0.187	1.8	1.26	-0.567 (inactive)	0.118	0.0093	1.51	0.385 (inactive)	-0.238 (inactive)	2.73 (inactive)	2.98	0.505 (inactive)	-0.23	0.399	0.669	-0.165
O=C1OCC=C[C@H]2OC34C=CCN(CCN5CCOCC5)C(=O)[C@H]3N(CCCO)C(=O)[C@@H]4[C@@H]12 (stereo not given in full)	-0.206	-0.426	-0.139	-0.02	-0.146	-0.125	0.59	1.78 (inactive)	-0.382	-0.0003	-0.102	0.0736 (inactive)	-0.454 (inactive)	0.238 (inactive)	0.477	0.681 (inactive)	-0.208	0.219	0.314	-0.128
[N-]=[N+]=NCc1ccccc1[C@@H]1OC(c2ccc(OCCCO)cc2)=N[C@]1(Cc1ccccc1N=[N+]=[N-])C(=O)N1CCOCC1	0.36	0.485	0.321	0.636	1.66	1.77	1.1	-0.825 (inactive)	1.08	-0.0994	1.55	-1.29 (inactive)	-1.59 (inactive)	4.14 (inactive)	3.25	-0.667 (inactive)	0.295	1.04	1.04	0.246
C[N+](C)(C)CCCC[C@@H]1NC(=O)[C@@H]2C[C@H](C(=O)NCCCCCN)[C@H](c3cccc(OCCO)c3)N2C1=O	0.6	1.6	-0.0253	0.506	1.14	2.15	1.08	-0.992 (inactive)	0.877	0.161	1.28	-0.465 (inactive)	-2.09 (inactive)	0.371 (inactive)	2.15	-0.291 (inactive)	0.231	-0.0236	0.182	-0.0037
CC(C)(C)OC(=O)CC[C@@]1(C(N)=O)N=C(c2ccc(OCCCO)cc2)O[C@@H]1c1ccccc1	0.0075	1.93	-0.0399	0.558	1.29	1.71	1.24	0.18 (inactive)	1.05	-0.134	1.57	-0.145 (inactive)	-0.589 (inactive)	-0.399 (inactive)	3.17	-0.511 (inactive)	0.0917	0.392	0.79	0.106
